In ChEMBL document CHEMBL1201862, “PubChem BioAssay data set” (2004):
About 2,100 (0.53%) of roughly 400,000 compounds were called active. Not shown: some 14% with an inconclusive outcome. No rule for the calls is given here. The sample as a whole holds a higher share of actives than the screen did.

Target: Ataxin-2 (Homo sapiens) (UniProt Q99700)
Assay: qHTS for Inhibitors of ATXN expression.
Assay type: functional

Sequence of Ataxin-2 (Homo sapiens) (Q99700 whole entry): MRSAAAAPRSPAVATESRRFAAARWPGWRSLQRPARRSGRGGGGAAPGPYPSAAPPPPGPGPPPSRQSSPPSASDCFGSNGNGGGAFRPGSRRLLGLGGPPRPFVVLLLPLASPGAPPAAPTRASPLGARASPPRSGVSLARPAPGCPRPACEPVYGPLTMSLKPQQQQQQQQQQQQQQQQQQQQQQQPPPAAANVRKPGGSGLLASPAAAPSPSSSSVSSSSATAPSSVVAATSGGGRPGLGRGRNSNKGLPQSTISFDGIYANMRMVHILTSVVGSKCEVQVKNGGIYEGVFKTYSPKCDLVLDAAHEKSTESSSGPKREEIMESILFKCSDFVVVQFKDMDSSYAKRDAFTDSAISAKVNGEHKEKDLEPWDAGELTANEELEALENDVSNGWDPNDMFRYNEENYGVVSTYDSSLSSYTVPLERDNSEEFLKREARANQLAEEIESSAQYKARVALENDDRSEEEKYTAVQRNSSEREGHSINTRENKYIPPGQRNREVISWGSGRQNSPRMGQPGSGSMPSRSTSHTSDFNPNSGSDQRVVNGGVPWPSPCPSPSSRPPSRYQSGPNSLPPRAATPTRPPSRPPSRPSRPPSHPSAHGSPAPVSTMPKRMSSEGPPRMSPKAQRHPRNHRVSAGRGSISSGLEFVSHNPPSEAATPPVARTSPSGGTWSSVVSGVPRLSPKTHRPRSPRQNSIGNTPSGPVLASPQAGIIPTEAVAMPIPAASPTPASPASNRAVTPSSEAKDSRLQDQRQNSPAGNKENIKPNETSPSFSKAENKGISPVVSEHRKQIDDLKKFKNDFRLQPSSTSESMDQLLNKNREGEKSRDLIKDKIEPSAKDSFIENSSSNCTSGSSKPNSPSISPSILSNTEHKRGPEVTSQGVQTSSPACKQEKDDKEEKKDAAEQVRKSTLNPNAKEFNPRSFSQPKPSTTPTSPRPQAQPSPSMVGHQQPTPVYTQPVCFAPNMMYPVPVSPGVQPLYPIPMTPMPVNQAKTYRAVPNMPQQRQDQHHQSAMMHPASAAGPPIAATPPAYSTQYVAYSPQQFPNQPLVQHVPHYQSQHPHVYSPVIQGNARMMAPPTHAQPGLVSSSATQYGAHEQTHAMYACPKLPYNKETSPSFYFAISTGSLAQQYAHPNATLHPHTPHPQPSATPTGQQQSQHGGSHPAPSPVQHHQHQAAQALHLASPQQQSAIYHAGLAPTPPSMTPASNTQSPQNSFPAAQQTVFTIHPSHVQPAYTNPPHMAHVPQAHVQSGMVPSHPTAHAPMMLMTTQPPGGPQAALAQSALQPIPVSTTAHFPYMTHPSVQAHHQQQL

| SMILES | Potency |
| --- | --- |
| COc1cc(/C=N/NC(=O)C(=O)NCc2ccco2)ccc1O | inactive |
| NSc1nc(N)c2nc(-c3ccccc3)c(-c3ccccc3)nc2n1 | inactive |
| CCOC(=O)Cc1c(C)nc2c(-c3ccc(Cl)cc3)c(C)nn2c1C | inactive |
| CCc1cccc(CC)c1NC(=O)/C(C#N)=C/c1ccccc1C(F)(F)F | 39.8 µM (active) |
| O=C(CCN1C(=O)/C(=C\c2ccc(F)cc2)SC1=S)Nc1ccccc1 | inactive |
| N#CC(c1nc2ccccc2nc1N1CCOCC1)S(=O)(=O)c1ccccc1 (stereo not given) | inactive |
| CC1CCN(Cc2c(O)ccc3c2O/C(=C\c2ccco2)C3=O)CC1 | inactive |
| CCCn1c(=N)c(C#N)cc2c(=O)n3ccccc3nc21 | inactive |
| O=c1oc2cc(O)ccc2cc1-c1nc2c(s1)CCc1ccccc1-2 | inactive |
| CCCOc1ccc(N2CC(C(=O)NCCc3ccc(OC)c(OC)c3)CC2=O)cc1 (stereo not given) | inactive |
| Cc1ccc2nc3c(cc(C(N)=S)c(=N)n3CCCOC(C)C)c(=O)n2c1 | inactive |
| CCCCCCc1cc2cc(S(=O)(=O)c3ccc(C)cc3)c(=O)oc2cc1O | inactive |
| CN(C)CC(O)c1ccc(C=Cc2ccc(Cl)cc2)cc1 (stereo not given) | 31.6 µM (active) |
| Cc1ccc(-c2nc(C[S+]([O-])CC(=O)NC3CC3)c(C)o2)cc1 (stereo not given) | inactive |
| COc1ccc(-c2csc(NC(=O)CSc3n[nH]c(N)n3)n2)cc1 | inactive |
| COc1ccc(NS(=O)(=O)c2cccc(C(=O)NN=C(C)c3ccco3)c2)cc1 | inactive |
| O=C(Nc1cccc(Cl)c1)NC1CC2CCC(C1)N2Cc1ccco1 (stereo not given) | inactive |
| C#Cc1cccc(Nc2nc(NC(C)C)nc3ccsc23)c1 | 28.2 µM (active) |
| COCc1cc(O)nc(SCCS(=O)(=O)c2ccc(Cl)cc2Cl)n1 | 11.2 µM (active) |
| O=C(CCl)NN1C(=O)NC(c2ccccc2)(c2ccccc2)C1=O | 26.7 µM (active) |
| COc1ccc(C(=O)c2oc3ccc(OC)cc3c2NC(C)=O)cc1 | inactive |
| CCc1cc(=O)oc2c(C)c3c(cc12)CN(CCc1ccccc1OC)CO3 | inactive |
| NC(=S)NN=Cc1nccc2c(N)cccc12 | 8.91 µM (active) |
| CCN(CC)Cc1c(O)c(Cl)cc2c(C)c(C)c(=O)oc12 | inactive |
| Cc1nc2ccc(C(=O)Nc3cccc(OCC(=O)N(C)C)c3)cn2c1N(C)CC1CCCCC1 | 35.5 µM (active) |
| COc1ccc(NC(=O)c2sc3nc(N4CCOCC4)c4c(c3c2N)CCCC4)cc1 | inactive |
| O=C(Cc1nc2ccccc2nc1O)c1ccccc1 | inactive |

| SMILES | Potency |
| --- | --- |
| Nc1cc(O)nc(SCC(=O)N2CCN(S(=O)(=O)c3ccc4ccccc4c3)CC2)n1 | inactive |
| O=C(Nc1nc2n(n1)C(c1ccccc1)C=C(c1ccccc1)N2)c1ccccc1 (stereo not given) | inactive |
| O=C(O)C(c1ccccc1)N1C(=O)/C(=C\c2ccc(O)c(O)c2)SC1=S (stereo not given) | 39.8 µM (active) |
| O=C1C=CC(=O)N1c1ccc2c(c1)C(NC(=O)C(F)(F)F)c1ccccc1-2 (stereo not given) | 25.1 µM (active) |
| COc1cccc(-c2nc(CS(=O)(=O)CC(=O)Nc3cccc(C)c3C)c(C)o2)c1 | 7.08 µM (active) |
| COc1ccc(/C=C/C(=O)NCC(=O)N/N=C/c2cccnc2)cc1 | inactive |
| COc1cccc(/C=C/C(=O)Nc2cccc(C(C)=O)c2)c1OC | inactive |
| Cc1c(NS(=O)(=O)c2cc([N+](=O)[O-])ccc2Cl)c(=O)n(-c2ccccc2)n1C | inactive |
| Cc1cc(C)c2c(N)c(C(=O)N/N=C/c3cccnc3)sc2n1 | inactive |
| Cc1ccc(S(=O)(=O)N(C)CC(=O)NCC(c2ccc(F)cc2)N2CCOCC2)cc1 (stereo not given) | inactive |
| Cc1cc(O)c(C(=O)/C=C/c2ccccc2)c(=O)o1 | inactive |
| COc1cccc(C(=O)Nc2nnc(-c3ccc(Cl)cc3)o2)c1 | 35.5 µM (active) |
| CC(C)c1cc(NCc2ccccn2)n2c(nc3ccccc32)c1C#N | inactive |
| COc1ccc(C(=O)/C=C/c2cn(CC(O)CN(CC(C)C)CC(C)C)c3ccccc23)cc1 (stereo not given) | inactive |
| Cc1nn(Cc2ccccc2)c(Cl)c1/C=N/NC(=O)c1cccnc1 | inactive |
| O=C(c1ccccc1)c1sc(Nc2ccc3c(c2)OCO3)nc1-c1ccccc1 | inactive |
| COn1c(C)c(C)c2c3nonc3ccc21 | inactive |
| Nc1[nH]c(C(=O)c2ccccc2)c(-c2ccc(F)cc2)c1C(=O)NCCc1c[nH]c2ccccc12 | 39.8 µM (active) |
| CC(C)Cn1c(N)c(C(=O)COC(=O)c2cc3ccccc3cc2O)c(=O)n(C)c1=O | inactive |
| CCNc1cccc2c1C(=O)N(C)C2=O | inactive |
| NC(Cc1ccc([N+](=O)[O-])cc1)=NOC(=O)C(c1ccccc1)c1ccccc1 | 25.1 µM (active) |
| COc1ccc(CC(=O)Nc2nn(C)c3nc4c(C)cccc4cc23)cc1 | inactive |
| COc1ccc(C(=O)CC(SCC(NC(C)=O)C(=O)O)c2ccc(Cl)cc2)cc1OC (stereo not given) | 31.6 µM (active) |
| Cc1ccc(CNCc2c(C(=O)O)n(Cc3ccc(C)cc3)c3cc(C)ccc23)cc1 | 22.4 µM (active) |
| CC(=O)Nc1ccc(/C(C)=N/Nc2nc(Nc3ccccc3)nc(N3CCOCC3)n2)cc1 | inactive |
| Cc1nc2ccc(S(=O)(=O)Nc3ccc(-c4nc5cccnc5s4)cc3)cc2s1 | inactive |
| O=C(NCc1ccc2c(c1)OCO2)c1nc(Cn2ccc([N+](=O)[O-])n2)no1 | inactive |

| SMILES | Potency |
| --- | --- |
| O=C(OC12CC3CC(CC(C3)C1)C2)c1ccc(NCc2cc(O)ccc2O)cc1 | 8.44 µM (active) |
| Cc1cccc(CC(=O)N2CCC(N3CCC(C(=O)N4CCOCC4)CC3)CC2)c1 | inactive |
| COC(=O)[C@@H]1CCCN1C(=O)c1cnn(-c2ncc3c(n2)-c2ccccc2CCC3)c1C1CC1 | inactive |
| O=[N+]([O-])c1cc(/C=N/N=C(/Nc2ccccn2)c2ccccn2)ccc1O | 2.67 µM (active) |
| COc1ccc(Cl)cc1CNCCCSc1ncccn1 | inactive |
| CCOc1ccccc1/N=c1\oc2cc(O)ccc2cc1C(=O)NCC1CCCO1 (stereo not given) | inactive |
| COc1cccc(C2=CC(c3ccccc3F)n3ncc(C(=O)Nc4ccc(F)cc4)c3N2)c1 (stereo not given) | inactive |
| CC(=O)Nc1ccc(O)c(-c2nc3ccccc3s2)c1 | inactive |
| C[C@H](CO)N1C[C@H](C)[C@@H](CN(C)Cc2ccc(Cl)c(Cl)c2)Oc2c(NC(=O)C3CC3)cccc2C1=O | 28.2 µM (active) |
| COc1ccc(-c2nn(-c3ccccc3)cc2C(=O)Nc2ccc(C(=O)O)cc2)cc1OC | inactive |
| CCOC(=O)c1cc2c(=O)n3ccccc3nc2n(CC2CCCO2)/c1=N/C(=O)/C=C/c1ccccc1 (stereo not given) | inactive |
| O=C1N/C(=C/c2cccn2-c2ccc(F)cc2)C(=O)N1Cc1ccccc1 | inactive |
| Cc1ccc(C(C)(C)C)cc1S(=O)(=O)N1CC(=O)Nc2ccccc21 | inactive |
| O=C(c1ccccc1)c1ccsc1C(=O)c1ccccc1 | inactive |
| N#Cc1c(N)n(CCNC(=O)c2cccs2)c2nc3ccccc3nc12 | inactive |
| Nc1cccc2c1C(=O)N(Cc1cccc(Cl)c1)C2=O | inactive |
| COc1cc2oc(=O)cc(-c3ccc(-c4ccc(N(C)C)cc4)cc3)c2c(OC)c1OC | inactive |
| CN(C)/C=N/C(=S)Nc1ccc(Cl)cc1 | inactive |
| COC(=O)Cc1c(C)c2cc3c(c(C)c2oc1=O)OCN(CCc1ccccc1F)C3 | inactive |
| CCNS(=O)(=O)c1ccc(CCC(=O)N2CCc3ccccc3C2)cc1 | inactive |
| COc1ccc(-c2nnc(-c3ccccc3)o2)cc1OC | inactive |
| CC(C)C[C@H]1COc2cccc(N3CCN(Cc4ccccc4F)CC3)c2S(=O)(=O)N1 | 12.6 µM (active) |
| COCCNc1nc(NCc2ccc(NC(C)=O)cc2)c2sc(-c3ccccc3)cc2n1 | 31.6 µM (active) |
| COc1ccccc1C(=O)N(Cc1cc2cc3c(cc2nc1N(C)C)OCO3)CC1CCCO1 (stereo not given) | inactive |
| COc1ccc(C=Cc2ccc3ccccc3n2)c(OC)c1 | inactive |
| CCOC(=O)c1ccc(N2C(=O)c3[nH]nc(-c4ccccc4)c3C2c2ccc(CC)cc2)cc1 (stereo not given) | 39.8 µM (active) |
| Cc1cc(C)n(-c2ccc(C(=O)N3CCC(CO)(Cc4ccccc4)CC3)cc2)n1 | inactive |

| SMILES | Potency |
| --- | --- |
| CCCN(CC1CC1)C(=S)NC(=O)c1ccccc1C | inactive |
| CC(C)c1ccc(C2C(C#N)=C(N)Oc3c2oc(CO)cc3=O)cc1 (stereo not given) | inactive |
| Cc1cc(C)n2nc(C(=O)OCC(=O)NC3CCS(=O)(=O)C3)nc2n1 (stereo not given) | inactive |
| Cc1occc1-c1nnc(SCC(=O)NC2CCCCC2)o1 | inactive |
| O=C(COC(=O)c1ccc(Cl)nc1)Nc1ccc2c(c1)CCC2 | inactive |
| COc1ccccc1[C@H]1C(c2ccc(F)cc2)=NN(c2ccccc2)[C@@H]1CO | inactive |
| Nn1cnnc1SCC(=O)N1CCc2ccccc2C1 | inactive |
| Cc1cc(C(=O)O)ccc1-c1ccc(/C=C2\NC(=O)N(Cc3ccccc3Cl)C2=O)o1 | inactive |
| CC1=C(C(=O)N(C(C)C)C(C)C)CC(CC(=O)NC(c2ccccc2)c2ccccc2)C(=O)N1CCC1=CCCCC1 (stereo not given) | 39.8 µM (active) |
| Cc1cc(NC(=O)Nc2ccc(Cl)cc2)n(-c2ccccc2)n1 | inactive |
| Cn1c(-c2ccc(F)cc2)cnc1NCc1ccc(F)cc1F | inactive |
| O=C(C[n+]1ccc2c(c1)nnn2-c1ccccc1)c1ccc(Cl)cc1 | inactive |
| Nc1ccc(C(=O)N/N=C\c2ccc(OC(=O)c3ccccc3Cl)cc2)cc1 | inactive |
| CCOC(=O)CNc1c(-c2ccc(F)cc2)nc2cnccn12 | inactive |
| CC(=O)Oc1cc2oc(=O)cc(C)c2cc1OC(C)=O | inactive |
| Oc1ccc(NCc2cccc(OCc3ccccc3)c2)cc1 | 28.2 µM (active) |
| C#CCOCCOCCOCCNc1nc(N2CCN(C(=O)CCCCCCCCCCNC(=O)Cn3cc(C[C@@H](C)O)nn3)CC2)nc(N2CCN(C(=O)CCCCCCCCCCNC(=O)[C@@H]([C@H](C)CC)n3cc(CCCCCN)nn3)CC2)n1 | 20 µM (active) |
| CC1CCN(S(=O)(=O)c2ccc(NC(=O)CN3CCCC3)cc2)CC1 | inactive |
| O=C(/C=C/c1cccc(Cl)c1)OCC(=O)c1ccc[nH]1 | inactive |
| CSc1ccc(NC(=O)NCCCN2CCC(Cc3ccccc3)CC2)cc1 | 39.8 µM (active) |
| Cc1cccc2nc(-c3ccccn3)c(Nc3ccc(F)cc3)n12 | 20 µM (active) |
| CCN(CC)C(=O)[C@H]1CC(CC(=O)NCc2cccc(C(F)(F)F)c2)C(=O)N2CCc3c([nH]c4ccccc34)[C@]12C (stereo not given in full) | 22.4 µM (active) |
| CCCCC(NC(=O)Cc1c(C)c2cc3c4c(oc3cc2oc1=O)CCCC4)C(=O)O (stereo not given) | inactive |
| C=CCN1C(=O)/C(=C/c2ccc(O)cc2)S/C1=N/c1nccs1 | inactive |
